In PubChem BioAssay (Tox21):
“And” between values parts separate entries of the source, which are not always exact repeats. Equal values may be shown once. Results filed as inconclusive are left out. Some compounds were tested as several samples or in several runs, with calls that do not always agree. The source made the active and inactive calls. Calls follow the shape of the dose curve; as a rule, active = well fitted curve in the direction sought with a large enough effect in the repeat runs; inconclusive = weak or mixed curves; inactive = no such curve, though single readings can be large; an effect the other way counts as inactive or inconclusive.

Columns and labels:
[1] = A CellTox Green Cytotoxicity Assay to monitor cytotoxicity in HEK293 cells - 40 hour (AID 1224871); also: nearly all actives have a fitted effect of over 45% in size; also: potency is read from the fitted curve at half-maximal effect
In short: (§1)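 Each value comes from one timepoint of a single continuous run in which HEK293 cells with CellTox Green were exposed to compound for up to 40 h at 37 C, dye fluorescence rising with cell death.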

[2] = qHTS RealTime-Glo MT Cell Viability Assay in HEK293 cells - 16 hour (AID 1224872); also: nearly all actives have a fitted effect of over 50% in size; also: potency is read from the fitted curve at half-maximal effect
In short: (§2)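 HEK293 cells seeded with NanoLuc/prosubstrate reagent, rested 5 h at 37 C, then dosed and kept at 37 C up to 40 h. Nonlytic real-time luminescence from viable cells read at 0, 8, 16, 24, 32 and 40 h.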

[3] = qHTS RealTime-Glo MT Cell Viability Assay in HepG2 cells - 8 hour (AID 1224873); also: nearly all actives have a fitted effect of over 55% in size
In short: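 Real-time viability: cells seeded at 600 per well together with NanoLuc and cell-permeant prosubstrate, compounds added after 5 h incubation. Luminescence tracked at 0, 8, 16, 24, 32 and 40 h of exposure.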

[4] = qHTS RealTime-Glo MT Cell Viability Assay in HEK293 cells - 40 hour (AID 1224874); details: RealTime-Glo luminescence; max response: stronger effect = lower value; also: nearly all actives have a fitted effect of over 50% in size; also: potency is read from the fitted curve at half-maximal effect
In short: (§3)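 qHTS format; HEK293 cells with NanoLuc/prosubstrate reagent, 37 C/5% CO2 for 5 h pre-dosing; compounds 23 nL in DMSO; luminescence at each time point reflects viable cells.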

[5] = A CellTox Green Cytotoxicity Assay to monitor cytotoxicity in HEK293 cells - 24 hour (AID 1224875); also: series mostly up to about 77 µM; nearly all actives have a fitted effect of over 45% in size
In short: as §1

[6] = A CellTox Green Cytotoxicity Assay to monitor cytotoxicity in HepG2 cells - 16 hour (AID 1224876); also: nearly all actives have a fitted effect of over 45% in size
In short: (§4)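 Continuous culture of HepG2 cells with a membrane-impermeant DNA dye; rising fluorescence marks dead cells. Compound exposure lasted up to 40 h at 37 C, with reads every 8 h from 0 h.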

[7] = qHTS RealTime-Glo MT Cell Viability Assay in HepG2 cells - 32 hour (AID 1224877); also: nearly all actives have a fitted effect of over 55% in size; also: potency is read from the fitted curve at half-maximal effect
In short: (§5)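 HepG2 cells (600/well) were dispensed with RealTime-Glo reagents, incubated 5 h at 37 °C, then treated with compounds in DMSO for up to 40 h. Nonlytic NanoLuc luminescence reflecting viable cells was read at each stated time point.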

[8] = A CellTox Green Cytotoxicity Assay to monitor cytotoxicity in HepG2 cells - 24 hour (AID 1224878); also: nearly all actives have a fitted effect of over 45% in size
In short: as §4

[9] = A CellTox Green Cytotoxicity Assay to monitor cytotoxicity in HepG2 cells - 40 hour (AID 1224879); also: nearly all actives have a fitted effect of over 40% in size
In short: as §4

[10] = qHTS RealTime-Glo MT Cell Viability Assay in HEK293 cells - 0 hour (AID 1224880)
In short: as §3

[11] = A CellTox Green Cytotoxicity Assay to monitor cytotoxicity in HEK293 cells - 32 hour (AID 1224881); also: nearly all actives have a fitted effect of over 40% in size
In short: as §1

[12] = A CellTox Green Cytotoxicity Assay to monitor cytotoxicity in HepG2 cells - 0 hour (AID 1224882); also: nearly all actives have a fitted effect of over 35% in size
In short: as §4

[13] = A CellTox Green Cytotoxicity Assay to monitor cytotoxicity in HepG2 cells - 32 hour (AID 1224883); also: nearly all actives have a fitted effect of over 50% in size
In short: as §4

[14] = A CellTox Green Cytotoxicity Assay to monitor cytotoxicity in HEK293 cells - 8 hour (AID 1224884); also: nearly all actives have a fitted effect of over 35% in size
In short: as §1

[15] = qHTS RealTime-Glo MT Cell Viability Assay in HepG2 cells - 16 hour (AID 1224885); also: nearly all actives have a fitted effect of over 50% in size
In short: as §5

[16] = qHTS RealTime-Glo MT Cell Viability Assay in HEK293 cells - 24 hour (AID 1224886); also: nearly all actives have a fitted effect of over 50% in size; also: potency is read from the fitted curve at half-maximal effect
In short: as §2

[17] = qHTS RealTime-Glo MT Cell Viability Assay in HEK293 cells - 8 hour (AID 1224887); also: nearly all actives have a fitted effect of over 50% in size; also: potency is read from the fitted curve at half-maximal effect
In short: as §3

[18] = A CellTox Green Cytotoxicity Assay to monitor cytotoxicity in HEK293 cells - 16 hour (AID 1224888); also: nearly all actives have a fitted effect of over 35% in size
In short: as §1

[19] = qHTS RealTime-Glo MT Cell Viability Assay in HepG2 cells - 0 hour (AID 1224889); also: nearly all actives have a fitted effect of over 50% in size
In short: as §5

[20] = A CellTox Green Cytotoxicity Assay to monitor cytotoxicity in HepG2 cells - 8 hour (AID 1224890); also: nearly all actives have a fitted effect of over 45% in size
In short: as §4
% is scaled to controls: 0 for no effect and ±100 for the full control effect.

C1COCCN1
inactive: Potency [1] | Potency [2] | Potency [3] | max response [4] -0.365% and -12.5% and 10.6% | Potency [5] | Potency [6] | Potency [7] | Potency [8] | Potency [9] | Potency [10] | Potency [11] | Potency [12] | Potency [13] | Potency [14] | Potency [15] | Potency [16] | Potency [17] | Potency [18] | Potency [19] | Potency [20]

CCCCCCOCCOCCO
inactive: Potency [1] | Potency [2] | Potency [3] | max response [4] 4% and -0.302% | Potency [5] | Potency [6] | Potency [7] | Potency [8] | Potency [9] | Potency [10] | Potency [11] | Potency [12] | Potency [13] | Potency [14] | Potency [15] | Potency [16] | Potency [17] | Potency [18] | Potency [19] | Potency [20]

COc1ccc2nc(N)sc2c1
inactive: Potency [1] | Potency [2] | Potency [3] | max response [4] 7.94% | Potency [5] | Potency [6] | Potency [7] | Potency [8] | Potency [9] | Potency [10] | Potency [11] | Potency [12] | Potency [13] | Potency [14] | Potency [15] | Potency [17] | Potency [18] | Potency [19] | Potency [20]
inactive and 3.09 µM (active): Potency [16]

Nc1cc([N+](=O)[O-])ccc1C(=O)O
inactive: Potency [1] | Potency [2] | Potency [3] | max response [4] 9.73% and 6.1% | Potency [5] | Potency [6] | Potency [7] | Potency [8] | Potency [9] | Potency [10] | Potency [11] | Potency [12] | Potency [13] | Potency [14] | Potency [15] | Potency [16] | Potency [17] | Potency [18] | Potency [19] | Potency [20]

O=C(O)c1cc(=O)[nH]c(=O)[nH]1
inactive: Potency [1] | Potency [2] | Potency [3] | max response [4] 10.8% and 0.747% | Potency [5] | Potency [6] | Potency [7] | Potency [8] | Potency [9] | Potency [10] | Potency [11] | Potency [12] | Potency [13] | Potency [14] | Potency [15] | Potency [16] | Potency [17] | Potency [18] | Potency [19] | Potency [20]

CCOC(=O)C(C)Oc1ccc(Oc2cnc3cc(Cl)ccc3n2)cc1 (centres undefined)
inactive and 1.29 µM (active): Potency [1]
active: Potency [2] 20 µM and 20.5 µM | Potency [4] 44.7 µM | Potency [16] 22.4 µM and 36.4 µM | Potency [17] 14.1 µM and 16.3 µM
inactive: Potency [3] | max response [4] -24.7% | Potency [6] | Potency [7] | Potency [8] | Potency [9] | Potency [10] | Potency [12] | Potency [13] | Potency [14] | Potency [15] | Potency [18] | Potency [19] | Potency [20]

CC(=O)OC(C)C
inactive: Potency [1] | Potency [2] | Potency [3] | max response [4] -9.76% and -7.44% | Potency [5] | Potency [6] | Potency [7] | Potency [8] | Potency [9] | Potency [10] | Potency [11] | Potency [12] | Potency [13] | Potency [14] | Potency [15] | Potency [16] | Potency [17] | Potency [18] | Potency [19] | Potency [20]

C=C[C@@]1(C)CC(=O)[C@]2(O)[C@@]3(C)[C@@H](O)CCC(C)(C)[C@@H]3[C@H](O)[C@H](OC(C)=O)[C@@]2(C)O1
inactive: Potency [1] | Potency [2] | Potency [3] | max response [4] -11.8% | Potency [5] | Potency [6] | Potency [7] | Potency [8] | Potency [9] | Potency [10] | Potency [11] | Potency [12] | Potency [13] | Potency [14] | Potency [15] | Potency [16] | Potency [17] | Potency [18] | Potency [19] | Potency [20]

CCc1cccc2c3c([nH]c12)C(CC)(CC(=O)O)OCC3 (centres undefined)
inactive: Potency [1] | Potency [2] | Potency [3] | max response [4] 0.853% and 0.265% | Potency [5] | Potency [6] | Potency [7] | Potency [8] | Potency [9] | Potency [10] | Potency [12] | Potency [13] | Potency [14] | Potency [15] | Potency [16] | Potency [17] | Potency [18] | Potency [19] | Potency [20]

IC(I)I
inactive: Potency [1] | Potency [2] | Potency [3] | max response [4] 7.94% and 2.04% | Potency [5] | Potency [6] | Potency [8] | Potency [9] | Potency [10] | Potency [12] | Potency [13] | Potency [14] | Potency [15] | Potency [16] | Potency [17] | Potency [18] | Potency [19] | Potency [20]
active: Potency [7] 24.5 µM and 17.4 µM

CCCCCC=O
inactive: Potency [1] | Potency [2] | Potency [3] | max response [4] -0.468% and 7.09% | Potency [5] | Potency [6] | Potency [7] | Potency [8] | Potency [9] | Potency [10] | Potency [12] | Potency [13] | Potency [14] | Potency [15] | Potency [16] | Potency [17] | Potency [18] | Potency [19] | Potency [20]

Nc1ccc(O)c(N)c1
inactive: Potency [1] | Potency [2] | Potency [3] | max response [4] -10.8% and -11.4% | Potency [5] | Potency [6] | Potency [7] | Potency [8] | Potency [9] | Potency [11] | Potency [12] | Potency [13] | Potency [14] | Potency [15] | Potency [16] | Potency [18] | Potency [19] | Potency [20]
